Assay [1] is described as follows: HPAF-II 24hr Apoptosis Induction qHTS against the NCATS CANVASS Library (AID 1347356). The essentials:
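Caspase-Glo 3/7 luminescence, read after 15 min room-temperature development, measures apoptosis in HPAF-II cells treated 24 h at 37 degrees C with an 11-point concentration series; 500 cells/well; doxorubicin control.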

The nature of assay [2]: HEK293 18hr Apoptosis Induction qHTS against the NCATS CANVASS Library (AID 1347357). The essentials: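 HEK293 cells (500/well, DMEM + 10% FBS) treated with an 11-point series for 18 h at 37 degrees C. Caspase-3/7 activity read by Caspase-Glo luminescence after 15 min at room temperature.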
(In general: Quantitative high-throughput screening tests each substance at several concentrations.)

Assay [3] in a line: HEK293 24hr Apoptosis Induction qHTS against the NCATS CANVASS Library (AID 1347359). The essentials:
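HEK293 cells (500/well, DMEM + 10% FBS) were exposed to compounds in an 11-point series for 24 hours at 37 degrees C, then caspase-3/7 activity was read by Caspase-Glo DEVD luciferase luminescence after 15 min.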

Assay [4] is described as follows: HPAF-II 18hr Apoptosis Induction qHTS against the NCATS CANVASS Library (AID 1347360). Put shortly:
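HPAF-II cells at 500/well were exposed for 18 h at 37 C to an 11-point compound series. Caspase-3/7 activity was read by Caspase-Glo luminescence after 15 min at RT.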

The target in assay [5] is Luciferin 4-monooxygenase (Photinus pyralis) (UniProt P08659). The assay is described as follows: Firefly luciferase counterscreen qHTS: Assay Interference Panel against the NCATS CANVASS Library (AID 1347363). Also: series mostly up to about 57 µM. The essentials:
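Purified P. pyralis luciferase was added to compounds (11-point series) preincubated 15 min at room temperature with substrate containing 0.013 mM D-luciferin and 0.013 mM ATP; luminescence was read after 5 min.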
In general terms: Counterscreens check selectivity or assay interference.

Assay [6] in a line: KB-3-1 Cancer Cell Toxicity qHTS against the NCATS CANVASS Library (AID 1347366). Also: nearly all actives have a fitted effect of over 75% in size. Also: potency is read from the fitted curve at half-maximal effect. Put shortly: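 KB-3-1 cells (500/well) in DMEM with 10% FBS were exposed to compounds for 72 h at 37C. Viability was read by CellTiter-Glo luminescence.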
A short description of assay [7]: qHTS for ATAD5 Agonist screened against the NCATS CANVASS Library (AID 1347367).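 Also: luciferase reporter driven by ATAD5 which rises upon DNA damage.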 Also: potency is read from the fitted curve at half-maximal effect. Put shortly: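 Luciferase reporter under ATAD5 control, stably integrated in HEK293T cells (2000/well). Compounds (11 points) incubated 16 h at 37C; viability read first by CellTiter-Fluor, then luminescence reporting ATAD5 activation. MMS positive control.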
The nature of assay [8]: G06 Cancer Cell Toxicity qHTS against the NCATS CANVASS Library (AID 1347368). Also: nearly all actives have a fitted effect of over 60% in size. Also: potency is read from the fitted curve at half-maximal effect. Put shortly:
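Viability measured by CellTiterGlo ATP luminescence after 72 hr at 37C, 5% CO2. Canine G06 glioma cells plated at 500/well. Compounds tested as 11-point qHTS titrations.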

The nature of assay [9]: MCF7 Cancer Cell Toxicity qHTS against the NCATS CANVASS Library (AID 1347369). Also: potency is read from the fitted curve at half-maximal effect. The essentials: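 MCF7 cells (500/well) were exposed 72 h at 37 °C to compounds in an 11-point series. Viability was read as ATP content by CellTiterGlo luminescence.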
The nature of assay [10]: qHTS for ATAD5 Antagonist screened against the NCATS CANVASS Library (AID 1347370).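 Also: HEK293T cells carrying an ATAD5 luciferase reporter co-treated with 10 µM 5-fluorouridine; series mostly up to about 46 µM; nearly all actives have a fitted effect of over 65% in size.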 The essentials: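 Compounds (11-point) co-dosed with 10 µM 5-FUrd for 16 h at 37 °C onto HEK293T-ATAD5 luciferase reporter cells. Viability measured by CellTiter-Fluor fluorescence, then ATAD5 reporter signal by luminescence.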
Assay [11] is described as follows: J3T Cancer Cell Toxicity qHTS against the NCATS CANVASS Library (AID 1347371). Also: potency is read from the fitted curve at half-maximal effect. Put shortly:
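Cytotoxicity read as CellTiterGlo ATP luminescence after 72 h incubation (37C, 5% CO2) of J3T canine glioma cells (500/well) with an 11-point compound series.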

Assay [12] deals with Nuclear receptor subfamily 1 group I member 3 (Homo sapiens) (UniProt Q14994). Kind of assay: qHTS for Constitutive Androstane Receptor (CAR) Antagonist screened against the NCATS CANVASS Library (AID 1347372). Also: potency is read from the fitted curve at half-maximal effect. The essentials: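 Cells were seeded and left 4hr to attach, then received compound at 11 concentrations and 50 nM CITCO. Following 24hr incubation, fluorescence viability and luciferase luminescence were read sequentially.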

Assay [13] shares this target. The assay is described as follows: qHTS for Constitutive Androstane Receptor (CAR) Agonist screened against the NCATS CANVASS Library (AID 1347373).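 Also: every well also contained 1.5 µM PK11195 alongside the test compound.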 Put shortly:
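Agonist mode with 1.5uM PK11195 present: compounds for 24hr on HepG2-hCAR-CYP2B6 cells. CellTiter-Fluor fluorescence (ex 405, em 540 nm) gives viability; ONE-Glo luminescence reports CAR activation.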

The nature of assay [14]: 10-beta competent E. coli microbial cell viability qHTS against the NCATS CANVASS Library (AID 1347376). Also: series mostly up to about 46 µM. The essentials:
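Read-out: BacTiter-Glo ATP luminescence, taken 20 min after reagent addition. Beforehand, 10-beta competent E. coli at 0.2 OD had been incubated overnight at 37C with compounds at 11 concentrations.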

The nature of assay [15]: Inflammasome Signaling qHTS Counterscreen: IL-1-beta AlphaLISA counterscreen against the NCATS CANVASS Library (AID 1347381).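 Also: cell-free check with purified IL-1β in medium and no THP-1 cells; series mostly up to about 57 µM.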 The essentials: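 Purified IL-1-beta (4 pg/well) + compound, 11-pt conc. series; acceptor beads 6 ug/mL + biotin-Ab 0.6 nM final, 1 h RT; SA-donor 24 ug/ml final, 30 min dark RT; read ex 680/em 615.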
Assay [16] in a line: Cytotoxicity qHTS for assessment of Hepg2 cells membrane integrity screened against the NCATS CANVASS Library (AID 1347387). The essentials: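 Membrane damage quantified as fluorescent LDH-release signal (ex 560, em 590 nm) in HepG2 cells treated 5 hr at 37C. qHTS format, 11 concentrations spanning 0.59 nM - 46 uM final, cells plated at 2000 per well the night before.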
Assay [17] is described as follows: Viability qHTS for inhibitors of the SERCaMP assay screened against the NCATS CANVASS Library (AID 1347400). Also: nearly all actives have a fitted effect of over 70% in size. Also: potency is read from the fitted curve at half-maximal effect. Put shortly:
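CellTiter-Glo luminescence measured cytotoxicity after 48 h at 37C of compound treatment (11-point series). Cells were SH-SY5Y-GLuc SERCaMP MJH297 derivatives, seeded at 1000 per well 4 h beforehand.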

In assay [18] the test system is NAD(P)H diaphorase (Clostridium kluyveri). Kind of assay: Diaphorse counterscreen qHTS: Assay Interference Panel against the NCATS CANVASS Library (AID 1347362). Put shortly:
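Clostridium kluyveri diaphorase in PBS with 0.01% Tween-20 was preincubated 15 min at room temperature in the dark with compounds (11-point series). Resorufin fluorescence (ex 525/20, em 598/25) was read 5 min after adding resazurin/NADH.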

Assay [19] can be described thus: qHTS for H2AX Agonists against the NCATS CANVASS Library (AID 1347378). The essentials:
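CHO-K1 cells (1000/well, overnight at 37C) exposed to compounds at several concentrations for 3 hr at 37C, 0.76% DMSO final. Lysates read by TR-FRET (phospho-H2AX S139 Eu-cryptate antibody / H2AX-d2 antibody) after 24 hr at room temperature; 665/615 nm ratio.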

Assay [20] is described as follows: qHTS for Inflammasome Signaling Inhibitors: IL-1-beta AlphaLISA screen against the NCATS CANVASS Library (AID 1347379).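 Also: human THP-1 cells primed with LPS then triggered with ATP.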 The essentials: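 Secreted IL-1B from human THP-1 cells quantified by AlphaLISA 16 hr after compound addition (final up to 57.5 uM). A 1 hr compound pretreatment preceded inflammasome activation with 250 ng/mL LPS plus 1.25 mM ATP (final).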

Unmarked numbers belong to inactive results. Records with an inconclusive call do not appear. The source made the active and inactive calls. Calls follow the shape of the dose curve; as a rule, active = well fitted curve in the direction sought with a large enough effect; inconclusive = small, poorly fitted or top-dose-only effect, or another doubt; inactive = no such curve, though single readings can be large; an effect the other way counts as inactive or inconclusive.

Nuclear receptor subfamily 1 group I member 3 (Homo sapiens), sequence (Q14994 whole entry, looked up): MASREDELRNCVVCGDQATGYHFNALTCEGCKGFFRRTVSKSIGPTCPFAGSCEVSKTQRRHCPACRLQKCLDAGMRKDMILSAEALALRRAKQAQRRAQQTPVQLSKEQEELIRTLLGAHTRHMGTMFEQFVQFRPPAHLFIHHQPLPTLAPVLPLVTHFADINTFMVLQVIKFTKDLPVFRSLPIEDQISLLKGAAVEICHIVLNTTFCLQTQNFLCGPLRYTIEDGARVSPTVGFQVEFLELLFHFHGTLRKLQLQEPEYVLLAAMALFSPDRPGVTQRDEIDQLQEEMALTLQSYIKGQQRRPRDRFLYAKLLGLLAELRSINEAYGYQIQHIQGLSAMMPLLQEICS
Luciferin 4-monooxygenase (Photinus pyralis), sequence (P08659 whole entry, looked up): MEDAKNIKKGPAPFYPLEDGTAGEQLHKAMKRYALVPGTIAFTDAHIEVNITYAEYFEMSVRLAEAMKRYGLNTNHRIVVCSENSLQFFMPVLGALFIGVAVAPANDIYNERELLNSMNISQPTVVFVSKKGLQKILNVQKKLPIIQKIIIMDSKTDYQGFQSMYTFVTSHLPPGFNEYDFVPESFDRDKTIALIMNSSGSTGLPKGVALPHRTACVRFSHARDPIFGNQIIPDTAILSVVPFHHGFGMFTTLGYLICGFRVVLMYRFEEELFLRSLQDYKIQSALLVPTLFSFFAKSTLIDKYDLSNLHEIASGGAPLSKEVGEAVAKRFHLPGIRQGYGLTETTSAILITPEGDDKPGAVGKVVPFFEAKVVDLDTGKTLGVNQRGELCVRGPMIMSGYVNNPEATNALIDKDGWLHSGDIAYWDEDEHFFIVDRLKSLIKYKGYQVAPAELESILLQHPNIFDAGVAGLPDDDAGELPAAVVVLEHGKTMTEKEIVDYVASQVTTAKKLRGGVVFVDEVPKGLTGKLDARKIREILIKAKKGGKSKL

As to `C=CC(CCCCC)C1C(=O)NC(=O)C1C(=O)C1C(/C=C/C)C=CC2CC(C(=O)O)CC(C)C21` (centres undefined), the outcome in [1], in assay [14], in assay [15] and in assay [16] was inactive. In addition, the Potency result in [2], in assay [3], in assay [4], in [5], in [6] and in assay [7] was “inactive” in each case. The Potency result in [8], in assay [9], in [10], in assay [11], in assay [12] and in assay [13] was “inactive” in each case. Further, in assay [17], the Potency entry was “inactive”.
As to `C=C1CC[C@@H](O[C@H]2C[C@@](O)([C@H](C)NC(=O)c3[nH]c(C)c(Cl)c3Cl)[C@H](O)[C@@H](C)O2)[C@@H]2C=C[C@H](C)C(/C(O)=C3/C(=O)[C@H](C(C)C)N([C@@H]4O[C@H](C)[C@H](OC(N)=O)[C@H](OC(C)=O)[C@@H]4OC)C3=O)[C@@H]12` (some centres undefined), the call in [1], in assay [14], in assay [15] and in assay [16] was inactive. Besides, the Potency result in assay [2], in [3], in assay [4], in assay [18], in [5] and in [6] was “inactive” throughout. The Potency entry in [7], in [9], in assay [10], in [11], in assay [12] and in [13] was “inactive” in each case. The Potency entry in assay [19], in [20] and in [17] was “inactive” throughout.
As for `C[C@]12CCC[C@](C)(C(=O)O)[C@@H]1CC[C@@]1(C)c3cocc3CC[C@H]21`, the outcome in assay [1], in assay [14], in assay [15] and in [16] was inactive. For the same compound, the Potency entry in [2], in [3], in [4], in [18], in assay [5] and in [6] was “inactive” throughout. Besides, the Potency result in [7], in assay [8], in [10], in [11], in assay [12] and in assay [13] was “inactive” in each case. Moreover, the Potency entry in assay [19], in [20] and in assay [17] was “inactive” in each case.
In the case of `CCC(=O)CCCCC[C@@H]1NC(=O)[C@H]2CCCCN2C(=O)[C@H](C(C)C)NC(=O)[C@H](Cc2cn(OC)c3ccccc23)NC1=O`, the compound was called inactive in [1], in assay [14], in assay [15] and in assay [16]. Further, the Potency entry in [2], in assay [3], in assay [4], in assay [18], in [5] and in assay [10] was “inactive” in each case. In addition, the Potency result in assay [13] is “inactive”. The Potency was 7.43 µM (active) in assay [6]; 3.31 µM (active) in assay [7]; 4.69 µM (active) in assay [8]; 11.8 µM (active) in [11]; 11.7 µM (active) in assay [12]; 15.2 µM (active) in assay [17].
Turning to `CC(=O)Oc1cc2c(c(OC(C)=O)c1C1CCc3cc(Cl)c(Cl)n31)C(=O)n1c-2cc(Cl)c1Cl` (centres undefined), the call in assay [1], in [14], in assay [15] and in assay [16] was inactive. The Potency result in assay [2], in assay [3], in [4], in assay [18], in assay [5] and in [7] was “inactive” in each case. Besides, the Potency entry in [12] and in assay [19] was “inactive” each time. Besides, the Potency in [6] was 23.5 µM (active); in [8], 14.8 µM (active); in assay [11], 13.2 µM (active); in assay [17], 42.8 µM (active).
For the compound `O[C@H]1c2ccccc2-c2c3c(cc4c2[C@@H]1NCC4)OCO3`, the compound was classed as inactive in assay [1], in assay [14] and in [16]. The Potency result in assay [2], in assay [3], in assay [4], in assay [5], in assay [7] and in assay [11] was “inactive” throughout. In addition, the Potency entry in assay [13] and in assay [19] was “inactive” throughout. Also, the Potency was 16.6 µM (active) in assay [8]; 29.4 µM (active) in [9]; 16.6 µM (active) in assay [12]; 24.3 µM (active) in [20]; 38.1 µM (active) in [17].
